Test results published in the supplement of paper PMC11732987, “Enantioselective OTUD7B fragment discovery through chemoproteomics screening and high-throughput optimisation” (Communications Chemistry, 2025).

Experiments:
Experiment in all cases: log2 ratio of Biotin-Ahx-Ub-VS probe labelling (fragment/DMSO); higher = less target engagement (more negative = stronger competition), active = hit call of the paper (q ≤ 0.05, log2 ratio ≤ -1)
Conditions in all cases: compound concentration: 200 uM; treatment time: 3 h
[1] = target: T1, USP19 (UniProt O94966)
T1 sequence (whole entry): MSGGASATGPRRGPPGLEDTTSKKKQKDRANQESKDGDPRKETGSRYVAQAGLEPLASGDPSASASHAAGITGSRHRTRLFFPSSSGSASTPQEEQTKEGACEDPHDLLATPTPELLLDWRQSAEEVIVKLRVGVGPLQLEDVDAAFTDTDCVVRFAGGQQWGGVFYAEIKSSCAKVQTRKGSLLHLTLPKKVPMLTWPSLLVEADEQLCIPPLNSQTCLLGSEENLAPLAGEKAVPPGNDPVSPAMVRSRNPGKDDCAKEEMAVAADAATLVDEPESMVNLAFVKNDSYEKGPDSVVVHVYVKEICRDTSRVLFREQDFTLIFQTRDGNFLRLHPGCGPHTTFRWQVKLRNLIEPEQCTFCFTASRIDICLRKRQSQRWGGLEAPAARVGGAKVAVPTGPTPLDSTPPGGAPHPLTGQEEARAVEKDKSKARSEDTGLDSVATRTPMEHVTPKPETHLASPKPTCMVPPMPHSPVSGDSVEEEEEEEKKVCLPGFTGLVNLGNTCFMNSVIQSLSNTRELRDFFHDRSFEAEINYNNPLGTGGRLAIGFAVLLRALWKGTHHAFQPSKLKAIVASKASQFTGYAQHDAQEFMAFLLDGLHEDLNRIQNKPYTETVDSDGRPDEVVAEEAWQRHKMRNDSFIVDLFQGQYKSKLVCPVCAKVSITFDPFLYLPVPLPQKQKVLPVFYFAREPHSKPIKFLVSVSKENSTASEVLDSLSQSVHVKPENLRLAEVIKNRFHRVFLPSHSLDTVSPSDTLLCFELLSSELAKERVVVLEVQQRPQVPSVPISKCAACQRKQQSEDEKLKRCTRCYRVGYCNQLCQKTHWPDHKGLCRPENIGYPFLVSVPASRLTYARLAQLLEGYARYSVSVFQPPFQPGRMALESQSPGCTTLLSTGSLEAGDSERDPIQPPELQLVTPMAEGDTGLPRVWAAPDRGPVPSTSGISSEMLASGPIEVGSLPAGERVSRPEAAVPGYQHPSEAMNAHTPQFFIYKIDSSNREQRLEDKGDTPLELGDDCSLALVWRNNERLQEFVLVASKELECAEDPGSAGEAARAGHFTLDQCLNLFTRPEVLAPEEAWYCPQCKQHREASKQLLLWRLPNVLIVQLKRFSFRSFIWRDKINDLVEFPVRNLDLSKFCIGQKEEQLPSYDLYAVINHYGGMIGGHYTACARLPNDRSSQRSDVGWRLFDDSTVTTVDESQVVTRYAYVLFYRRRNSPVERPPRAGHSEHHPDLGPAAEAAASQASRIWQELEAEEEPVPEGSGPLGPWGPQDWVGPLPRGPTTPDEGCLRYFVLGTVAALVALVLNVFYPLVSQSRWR
Method in brief: (§1)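 Labelled DUBs from HEK293T lysate were NeutrAvidin-enriched, digested with LysC and trypsin, and run by diaPASEF LC-MS/MS. Before that, each 495 µg sample in Tris/CHAPS/IGEPAL buffer with protease inhibitors was treated in triplicate with fragment at 200 µM or vehicle for 3 h, then with Biotin-Ahx-Ub-VS at 0.5 µM final for 1 h. Values are average log2 ratios of fragment over vehicle by unpaired t-test, based on global-median-normalised Spectronaut label-free quantities from proteins with ≥2 unique peptides.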

[2] = target: USP24 (UniProt Q9UPU5)
Method in brief: as §1

[3] = target: T2, USP25 (UniProt Q9UHP3)
T2 sequence (whole entry): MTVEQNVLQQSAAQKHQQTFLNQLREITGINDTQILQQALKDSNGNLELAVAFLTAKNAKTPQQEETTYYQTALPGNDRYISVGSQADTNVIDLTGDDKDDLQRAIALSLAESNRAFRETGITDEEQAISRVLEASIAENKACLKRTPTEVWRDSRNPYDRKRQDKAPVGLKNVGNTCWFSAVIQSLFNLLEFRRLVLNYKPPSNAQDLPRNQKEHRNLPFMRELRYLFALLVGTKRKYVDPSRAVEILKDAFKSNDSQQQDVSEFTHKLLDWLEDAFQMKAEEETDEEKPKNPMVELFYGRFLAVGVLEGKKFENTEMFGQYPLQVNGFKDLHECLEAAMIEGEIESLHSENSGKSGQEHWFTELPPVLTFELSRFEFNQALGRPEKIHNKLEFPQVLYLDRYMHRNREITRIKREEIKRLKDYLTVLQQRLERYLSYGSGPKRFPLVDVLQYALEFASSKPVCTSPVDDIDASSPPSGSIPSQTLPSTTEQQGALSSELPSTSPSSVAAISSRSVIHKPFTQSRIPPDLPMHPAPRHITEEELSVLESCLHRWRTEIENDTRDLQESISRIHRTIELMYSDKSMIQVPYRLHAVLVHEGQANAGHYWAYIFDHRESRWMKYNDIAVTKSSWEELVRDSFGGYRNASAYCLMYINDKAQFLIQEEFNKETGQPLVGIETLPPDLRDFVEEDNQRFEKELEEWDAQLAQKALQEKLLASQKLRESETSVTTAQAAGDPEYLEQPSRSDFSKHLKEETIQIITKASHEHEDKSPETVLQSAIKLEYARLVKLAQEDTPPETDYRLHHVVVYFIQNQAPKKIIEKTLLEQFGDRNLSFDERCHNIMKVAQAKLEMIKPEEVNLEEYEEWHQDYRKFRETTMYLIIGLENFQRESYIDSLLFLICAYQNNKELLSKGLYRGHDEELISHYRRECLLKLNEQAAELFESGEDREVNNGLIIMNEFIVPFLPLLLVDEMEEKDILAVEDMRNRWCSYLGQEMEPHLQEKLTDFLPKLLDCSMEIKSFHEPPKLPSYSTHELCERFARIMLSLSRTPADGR
Method in brief: as §1

[4] = target: T3, USP28 (UniProt Q96RU2)
T3 sequence (whole entry): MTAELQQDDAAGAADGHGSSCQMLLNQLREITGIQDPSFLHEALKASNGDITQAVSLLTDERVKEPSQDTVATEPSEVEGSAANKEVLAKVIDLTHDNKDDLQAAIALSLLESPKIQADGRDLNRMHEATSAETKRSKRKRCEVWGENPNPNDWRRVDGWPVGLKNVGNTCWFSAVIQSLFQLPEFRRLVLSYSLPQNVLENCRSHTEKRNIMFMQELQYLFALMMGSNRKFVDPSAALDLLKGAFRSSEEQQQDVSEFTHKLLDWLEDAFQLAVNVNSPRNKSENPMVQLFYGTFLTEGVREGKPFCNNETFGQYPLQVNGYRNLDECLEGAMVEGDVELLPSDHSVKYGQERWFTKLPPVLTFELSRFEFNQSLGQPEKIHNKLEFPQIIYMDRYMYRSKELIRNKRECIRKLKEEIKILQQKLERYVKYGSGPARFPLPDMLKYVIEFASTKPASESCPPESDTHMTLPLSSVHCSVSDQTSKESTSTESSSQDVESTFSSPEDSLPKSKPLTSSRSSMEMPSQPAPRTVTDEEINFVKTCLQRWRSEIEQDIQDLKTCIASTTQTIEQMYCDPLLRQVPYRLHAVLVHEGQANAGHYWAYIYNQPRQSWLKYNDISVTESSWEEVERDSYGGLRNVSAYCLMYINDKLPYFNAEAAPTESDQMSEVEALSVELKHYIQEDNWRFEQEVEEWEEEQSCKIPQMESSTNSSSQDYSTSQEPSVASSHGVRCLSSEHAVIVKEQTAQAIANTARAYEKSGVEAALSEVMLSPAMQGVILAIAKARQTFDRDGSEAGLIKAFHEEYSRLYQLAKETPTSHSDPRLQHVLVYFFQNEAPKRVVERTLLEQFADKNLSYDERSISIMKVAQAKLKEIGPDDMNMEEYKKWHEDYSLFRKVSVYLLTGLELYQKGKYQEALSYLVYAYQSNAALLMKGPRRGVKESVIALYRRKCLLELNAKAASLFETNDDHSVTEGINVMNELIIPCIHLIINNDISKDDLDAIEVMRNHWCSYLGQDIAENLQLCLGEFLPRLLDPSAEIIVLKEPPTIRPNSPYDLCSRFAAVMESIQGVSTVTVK
Method in brief: as §1

Measured: log2 ratio of Biotin-Ahx-Ub-VS probe labelling

Chain of USP24 (Q9UPU5 whole entry): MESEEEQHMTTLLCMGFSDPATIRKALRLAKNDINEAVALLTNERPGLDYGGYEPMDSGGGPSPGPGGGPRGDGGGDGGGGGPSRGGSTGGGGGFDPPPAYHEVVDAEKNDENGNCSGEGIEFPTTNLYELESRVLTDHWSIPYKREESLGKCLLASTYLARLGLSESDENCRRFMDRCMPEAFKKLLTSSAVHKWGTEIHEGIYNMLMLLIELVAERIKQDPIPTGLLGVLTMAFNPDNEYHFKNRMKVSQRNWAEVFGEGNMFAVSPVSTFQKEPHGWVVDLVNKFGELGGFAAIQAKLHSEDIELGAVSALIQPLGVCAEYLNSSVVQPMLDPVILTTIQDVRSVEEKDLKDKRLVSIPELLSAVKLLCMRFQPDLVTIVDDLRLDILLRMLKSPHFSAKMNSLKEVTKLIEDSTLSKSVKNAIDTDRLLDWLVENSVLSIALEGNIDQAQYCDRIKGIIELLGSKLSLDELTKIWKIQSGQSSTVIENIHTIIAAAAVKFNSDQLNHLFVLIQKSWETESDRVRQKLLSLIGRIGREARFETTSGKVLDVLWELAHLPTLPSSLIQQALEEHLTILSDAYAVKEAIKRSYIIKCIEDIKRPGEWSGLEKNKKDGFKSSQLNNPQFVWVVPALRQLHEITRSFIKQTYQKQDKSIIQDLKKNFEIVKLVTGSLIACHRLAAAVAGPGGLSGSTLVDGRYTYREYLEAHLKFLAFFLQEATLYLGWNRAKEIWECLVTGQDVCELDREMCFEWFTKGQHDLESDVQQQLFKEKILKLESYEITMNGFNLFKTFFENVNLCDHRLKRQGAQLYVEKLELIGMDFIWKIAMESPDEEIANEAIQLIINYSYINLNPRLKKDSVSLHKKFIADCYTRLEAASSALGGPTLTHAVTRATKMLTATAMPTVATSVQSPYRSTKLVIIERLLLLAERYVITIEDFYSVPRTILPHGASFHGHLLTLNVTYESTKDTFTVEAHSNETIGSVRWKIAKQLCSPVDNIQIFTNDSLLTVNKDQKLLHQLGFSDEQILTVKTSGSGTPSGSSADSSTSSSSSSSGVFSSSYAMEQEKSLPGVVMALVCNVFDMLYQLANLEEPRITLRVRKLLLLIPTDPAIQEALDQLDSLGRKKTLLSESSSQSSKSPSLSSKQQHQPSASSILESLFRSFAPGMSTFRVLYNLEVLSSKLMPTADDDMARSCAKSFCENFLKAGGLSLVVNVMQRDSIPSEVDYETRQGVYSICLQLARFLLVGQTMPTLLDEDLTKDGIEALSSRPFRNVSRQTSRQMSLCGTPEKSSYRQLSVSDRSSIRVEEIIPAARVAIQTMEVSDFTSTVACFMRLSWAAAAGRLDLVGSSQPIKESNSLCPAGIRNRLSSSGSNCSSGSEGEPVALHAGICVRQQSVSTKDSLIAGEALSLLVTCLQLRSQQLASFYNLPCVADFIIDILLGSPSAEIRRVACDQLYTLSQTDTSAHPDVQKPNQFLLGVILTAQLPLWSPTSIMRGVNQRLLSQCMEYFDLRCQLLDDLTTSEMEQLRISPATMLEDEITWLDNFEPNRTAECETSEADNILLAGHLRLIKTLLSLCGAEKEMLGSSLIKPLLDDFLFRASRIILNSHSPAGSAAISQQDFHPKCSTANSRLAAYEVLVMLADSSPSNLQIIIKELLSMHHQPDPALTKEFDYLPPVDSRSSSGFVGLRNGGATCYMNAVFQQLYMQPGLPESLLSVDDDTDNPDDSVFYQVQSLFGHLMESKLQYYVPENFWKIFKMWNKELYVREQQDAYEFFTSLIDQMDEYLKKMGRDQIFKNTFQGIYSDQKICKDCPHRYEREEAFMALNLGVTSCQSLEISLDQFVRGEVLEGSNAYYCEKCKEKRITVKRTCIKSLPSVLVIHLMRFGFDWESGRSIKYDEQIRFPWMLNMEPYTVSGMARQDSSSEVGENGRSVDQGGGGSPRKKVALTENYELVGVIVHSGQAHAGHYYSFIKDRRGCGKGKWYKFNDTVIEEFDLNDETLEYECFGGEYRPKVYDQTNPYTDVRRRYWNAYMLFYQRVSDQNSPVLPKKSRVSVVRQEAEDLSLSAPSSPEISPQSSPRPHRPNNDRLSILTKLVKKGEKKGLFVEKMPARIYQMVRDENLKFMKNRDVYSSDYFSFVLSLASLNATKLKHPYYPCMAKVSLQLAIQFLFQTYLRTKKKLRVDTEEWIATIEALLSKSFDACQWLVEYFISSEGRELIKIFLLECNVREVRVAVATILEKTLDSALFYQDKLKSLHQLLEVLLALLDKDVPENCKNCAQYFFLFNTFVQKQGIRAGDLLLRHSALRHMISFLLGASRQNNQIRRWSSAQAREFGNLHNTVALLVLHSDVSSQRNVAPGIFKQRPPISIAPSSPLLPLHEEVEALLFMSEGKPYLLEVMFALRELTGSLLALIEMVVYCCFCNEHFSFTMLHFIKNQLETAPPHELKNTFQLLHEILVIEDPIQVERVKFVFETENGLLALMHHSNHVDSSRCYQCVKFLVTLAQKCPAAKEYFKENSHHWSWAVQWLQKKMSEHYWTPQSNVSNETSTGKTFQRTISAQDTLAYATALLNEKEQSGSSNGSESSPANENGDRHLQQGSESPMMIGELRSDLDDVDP

Cl.O=C(CCl)NCc1ccnc(Oc2ccccc2F)c1
inactive: [1] -0.111 | [2] -0.349 | [3] -0.678 | [4] -0.558
